Data on eleven compounds can be found in PubChem BioAssay (Tox21).

SMILES strings stand for the structures. “And” between values parts separate entries of the source, which are not always exact repeats. Equal entries are not always repeated. A number with no mark means an inactive call. Records with an inconclusive call do not appear. The source made the active and inactive calls. Unless noted, calls come from the whole dose curve; as a rule, active = well fitted curve in the direction sought with a large enough effect in the repeat runs; inconclusive = weak or mixed curves; inactive = no such curve, though single readings can be large; an effect the other way counts as inactive or inconclusive.

A short description of assay [1]: qHTS assay to identify small molecule antagonists of the androgen receptor (AR) signaling pathway using the MDA cell line in the presence of 0.5 nM R1881 - cell viability counter screen (AID 1259242). Note: potency is the fitted concentration of half-maximal effect; nearly all actives have a fitted effect of over 45% in size. The gist of the method: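 Concentration-response screen of compounds for toxicity in MDA-kb2 reporter cells: 16 hr at 37C with 0.5 nM R1881, endpoint live-cell protease fluorescence measured in the reporter wells.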
In general terms: Quantitative high-throughput screening tests each substance at several concentrations.

Assay [2] is described as follows: qHTS assay to identify small molecule HDAC inhibitors (AID 1259364).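 Note: wild-type HCT-116 cells with endogenous class I/II HDAC activity; top concentration of the series differs between compounds; % is set by controls: 0 for no effect and ±100 for the full control effect; nearly all actives have a fitted effect of over 45% in size.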 An outline of the steps: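 Screening used wild-type human colon HCT-116 cells incubated overnight, dosed with compounds for 2 hours, and assayed with a homogeneous luminogenic HDAC I/II reagent for 30 minutes at room temperature.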
A short description of assay [3]: qHTS assay to identify small molecule HDAC inhibitors - cell viability counter screen (AID 1259365). Note: series mostly up to about 92 µM; % is set by controls: 0 for no effect and ±100 for the full control effect; nearly all actives have a fitted effect of over 50% in size. An outline of the steps: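 Viability readout: CellTiter-Glo luminescence. Wild-type HCT-116 cells, 2hr compound treatment following overnight attachment at 37 C.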
Assay [4] is described as follows: qHTS assay to identify small molecule agonists of the sonic hedgehog signaling (Shh) pathway - cell viability counter screen (AID 1259366). Note: nearly all actives have a fitted effect of over 50% in size. Note: potency is the fitted concentration of half-maximal effect. The gist of the method:
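Viability measured fluorometrically (CellTiter-Fluor, 1hr, 37C) in 3T3 Gli1-Luc reporter cells after 23hr compound exposure within a 24hr incubation at 37C/5% CO2.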

Assay [5] in a line: qHTS assay to identify small molecule antagonists of the sonic hedgehog signaling (Shh) pathway - cell viability counter screen (AID 1259367). Note: nearly all actives have a fitted effect of over 55% in size. Note: potency is the fitted concentration of half-maximal effect. The gist of the method: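 Tox21 library chemicals were tested on a Gli1-Luc NIH/3T3 clone (2,000 cells/well) stimulated by conditioned medium; viability was quantified as fluorescence from CellTiter-Fluor reagent added at 23 hr.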
The nature of assay [6]: qHTS assay to identify small molecule agonists of the sonic hedgehog signaling (Shh) pathway (AID 1259368; calls by dose curve;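 note: NIH/3T3-derived 3T3Gli1-Luc cells carrying a stable Gli1-driven firefly luciferase reporter; series mostly up to about 92 µM; % is set by controls: 0 for no effect and ±100 for the full control effect; nearly all actives have a fitted effect of over 15% in size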). An outline of the steps:
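Hedgehog pathway agonism scored by increased firefly luciferase luminescence in 3T3Gli1-Luc cells treated 24 hr at 37 C; detection used a 30 min room-temperature reagent incubation.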

The nature of assay [7]: qHTS assay to identify small molecule antagonists of the sonic hedgehog signaling (Shh) pathway (AID 1259369; calls by dose curve; note: nearly all actives have a fitted effect of over 45% in size; note: potency is the fitted concentration of half-maximal effect). The gist of the method:
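NIH/3T3 stable Gli1-Luc clone, 2,000 cells/well, 4hr settle; cpd + conditioned medium 24hr; Luc reagent 30min RT; luminescence.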

Assay [8] is described as follows: qHTS assay to identify small molecule agonists of the androgen receptor (AR) signaling pathway in the presence of an antagonist - cell viability counter screen (AID 1259379). Note: nearly all actives have a fitted effect of over 25% in size. Note: potency is the fitted concentration of half-maximal effect. The gist of the method: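 MDA-kb2 viability measured by CellTiter-Fluor fluorescence in the same wells as the luciferase signal; nilutamide 3.0uM final; 15-point compound titration; 16 hr at 37C.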

The nature of assay [9]: qHTS assay to identify small molecule antagonists of the estrogen receptor beta (ER-beta) signaling pathway - cell viability counter screen (AID 1259382). Note: nearly all actives have a fitted effect of over 55% in size. Note: potency is the fitted concentration of half-maximal effect. An outline of the steps: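 Readout: luminescence, CellTiter-Glo, same wells as bla assay. System: ER-beta-UAS-bla GripTite HEK293T, 2% charcoal-stripped FBS. Exposure: compounds plus 1nM 17-beta-estradiol, 16 hr, 37C.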

In assay [10] the target is Estrogen receptor (Homo sapiens) (UniProt P03372). Briefly: qHTS assay to identify small molecule agonists of the estrogen receptor alpha (ER-alpha) signaling pathway in the presence of an antagonist (AID 1259383; calls by dose curve; note: nearly all actives have a fitted effect of over 15% in size; note: potency is the fitted concentration of half-maximal effect). The gist of the method: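 Quantitative HTS confirmation: compounds titrated at 15 concentrations onto estrogen-deprived VM7Luc4E2 cells carrying a four-ERE luciferase construct, with ICI-182,780 present at 10.0nM final. Signal is luminescence after 22hr exposure.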

Assay [11] shares this target. Briefly: qHTS assay to identify small molecule antagonists of the estrogen receptor alpha (ER-alpha) signaling pathway using the BG1 cell line in the presence of 0.1 nM 17-beta-estradiol (AID 1259244). Note: nearly all actives have a fitted effect of over 50% in size. Note: potency is the fitted concentration of half-maximal effect. The gist of the method:
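Compounds were tested against 0.1 nM (final) 17beta-estradiol in VM7Luc4E2 cells, which express full-length ER-alpha and an ERE-luciferase reporter; luminescence was recorded following 22 h exposure.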

Assay [12] in a line: qHTS assay to identify small molecule agonists of the estrogen receptor beta (ER-beta) signaling pathway - cell viability counter screen (AID 1259380). Note: nearly all actives have a fitted effect of over 30% in size. Note: potency is the fitted concentration of half-maximal effect. The gist of the method:
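Measured: luminescence from CellTiter-Glo after 30 min at room temperature, added to wells already read for the LiveBLAzer FRET reporter (2 hr substrate); ER-beta-UAS-bla HEK293T cells had 16 hr compound treatment at 37C, 5% CO2.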

A short description of assay [13]: qHTS assay to identify small molecule agonists or antagonists of the thyroid stimulating hormone receptor (TSHR) signaling pathway - wild type cell line counter screen (AID 1259384; calls by dose curve; note: % is set by controls: 0 for no effect and ±100 for the full control effect). The gist of the method:
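Wild-type Hek293 cells, 800/well, 18 h at 37C, then compound with Ro20-1724 for 30 min RT. cAMP by HTRF (cAMP-d2/anti-cAMP cryptate), 1 h RT, fluorescence read. 15 concentrations, triplicates.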

The target of assay [14] is Estrogen receptor beta (Homo sapiens) (UniProt Q92731). Briefly: qHTS assay to identify small molecule agonists of the estrogen receptor beta (ER-beta) signaling pathway (AID 1259377; active = well fitted activation curve with a large enough effect in the signal ratio in the repeat runs, not every such curve was filed as active; the % refers to the signal ratio; note: % is set by controls: 0 for no effect and ±100 for the full control effect). The gist of the method: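 A UAS-controlled beta-lactamase reporter in ER-beta-UAS-bla HEK293T cells reports receptor activation. Compounds act for 16 hr at 37C in 2% charcoal-stripped serum, and a FRET substrate is read by fluorescence after 2 hours.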

Assay [15] has the same target. Briefly: qHTS assay to identify small molecule antagonists of the estrogen receptor beta (ER-beta) signaling pathway (AID 1259378; active = well fitted inhibition curve with a large enough effect in the signal ratio in the repeat runs, not every such curve was filed as active; the % refers to the signal ratio; note: % is set by controls: 0 for no effect and ±100 for the full control effect). An outline of the steps: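 ER-beta-UAS-bla HEK293T cells in 2% charcoal-stripped FBS medium treated with compound plus 1nM final 17-beta-estradiol for 16 hr at 37C. Beta-lactamase reporter read by FRET substrate fluorescence after 2 hours at room temperature.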

Assay [16] concerns the target Thyrotropin receptor (Homo sapiens) (UniProt P16473). The assay can be described thus: qHTS assay to identify small molecule antagonists of the thyroid stimulating hormone receptor (TSHR) signaling pathway (AID 1259385; calls by dose curve; note: % is set by controls: 0 for no effect and ±100 for the full control effect; nearly all actives have a fitted effect of over 20% in size). An outline of the steps:
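TSHR-HEK293 cells (800/well) plated 18 h, then compounds with Ro20-1724 and TSH at 1.5 ng/mL final, 30 min at room temperature. cAMP quantified by HTRF (cAMP-d2/anti-cAMP-cryptate, 1 h); 15 concentrations in triplicate.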

Assay [17] addresses Androgen receptor (Homo sapiens) (UniProt P10275). The assay can be described thus: qHTS assay to identify small molecule antagonists of the androgen receptor (AR) signaling pathway using the MDA cell line in the presence of 0.5 nM R1881 (AID 1259243). Note: nearly all actives have a fitted effect of over 50% in size. Note: potency is the fitted concentration of half-maximal effect. An outline of the steps:
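With R1881 held at 0.5 nM (final), compound effects on MMTV-luciferase expression in MDA-kb2 cells were scored by luminescence after a 16 hr, 37C incubation.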

The target is the same in assay [18]. The assay can be described thus: qHTS assay to identify small molecule agonists of the androgen receptor (AR) signaling pathway in the presence of an antagonist (AID 1259381; calls by dose curve; note: % is set by controls: 0 for no effect and ±100 for the full control effect; nearly all actives have a fitted effect of over 15% in size). An outline of the steps: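 Luminescent ONE-Glo read, 30min at room temperature, follows 16hr compound exposure (15 concentrations) of MDA-kb2 cells at 37C, 0% CO2, with nilutamide added at 3.0uM final.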

Assay [19] in a line: qHTS assay to identify small molecule phospholipidosis (PLD) inducers (AID 1259344; active = well fitted curve in the direction sought with a large enough effect; an effect the other way counts as inactive or inconclusive; note: % is set by controls: 0 for no effect and ±100 for the full control effect). An outline of the steps: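 Image-based: LipidTOX Red pit count/intensity per well and per cell; HepG2, 24 h compound at 37 C, PFA fixation, Hoechst counterstain.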

Chain of Estrogen receptor beta (Homo sapiens) (Q92731 whole entry, looked up): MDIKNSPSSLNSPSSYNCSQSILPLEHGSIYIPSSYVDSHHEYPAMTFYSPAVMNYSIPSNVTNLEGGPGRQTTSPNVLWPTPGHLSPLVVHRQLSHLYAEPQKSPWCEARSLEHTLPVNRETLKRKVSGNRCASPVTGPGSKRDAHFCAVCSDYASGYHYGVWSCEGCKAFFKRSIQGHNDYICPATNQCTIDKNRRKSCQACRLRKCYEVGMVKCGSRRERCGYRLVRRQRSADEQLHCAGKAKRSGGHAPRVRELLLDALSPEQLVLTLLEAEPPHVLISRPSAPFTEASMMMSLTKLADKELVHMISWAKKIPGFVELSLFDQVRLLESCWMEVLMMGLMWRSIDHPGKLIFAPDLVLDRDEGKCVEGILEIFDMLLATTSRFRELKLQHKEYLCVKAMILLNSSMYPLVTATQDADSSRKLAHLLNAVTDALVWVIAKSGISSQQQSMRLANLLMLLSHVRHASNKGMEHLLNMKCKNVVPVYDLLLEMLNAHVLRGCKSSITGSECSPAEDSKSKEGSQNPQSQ
Chain of Thyrotropin receptor (Homo sapiens) (P16473 whole entry, looked up): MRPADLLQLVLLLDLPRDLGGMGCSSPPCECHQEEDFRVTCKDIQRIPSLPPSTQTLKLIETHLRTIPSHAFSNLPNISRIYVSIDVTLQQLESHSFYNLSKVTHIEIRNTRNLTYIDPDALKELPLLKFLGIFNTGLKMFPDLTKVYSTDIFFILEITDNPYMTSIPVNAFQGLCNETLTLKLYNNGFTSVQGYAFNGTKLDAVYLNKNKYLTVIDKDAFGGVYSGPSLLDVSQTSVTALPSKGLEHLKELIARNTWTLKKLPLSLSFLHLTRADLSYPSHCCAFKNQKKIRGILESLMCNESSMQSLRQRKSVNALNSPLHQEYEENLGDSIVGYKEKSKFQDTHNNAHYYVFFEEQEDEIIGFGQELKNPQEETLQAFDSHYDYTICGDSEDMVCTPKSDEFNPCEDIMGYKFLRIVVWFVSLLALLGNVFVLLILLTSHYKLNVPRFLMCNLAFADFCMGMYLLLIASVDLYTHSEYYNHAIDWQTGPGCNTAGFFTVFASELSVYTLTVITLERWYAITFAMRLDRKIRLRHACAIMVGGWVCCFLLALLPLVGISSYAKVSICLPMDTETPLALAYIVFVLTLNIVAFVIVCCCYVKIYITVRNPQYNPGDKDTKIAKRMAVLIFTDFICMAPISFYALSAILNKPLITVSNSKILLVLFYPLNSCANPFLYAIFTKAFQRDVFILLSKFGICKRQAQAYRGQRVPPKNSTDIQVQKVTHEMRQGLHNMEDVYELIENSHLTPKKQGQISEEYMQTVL
Chain of Androgen receptor (Homo sapiens) (P10275 whole entry, looked up): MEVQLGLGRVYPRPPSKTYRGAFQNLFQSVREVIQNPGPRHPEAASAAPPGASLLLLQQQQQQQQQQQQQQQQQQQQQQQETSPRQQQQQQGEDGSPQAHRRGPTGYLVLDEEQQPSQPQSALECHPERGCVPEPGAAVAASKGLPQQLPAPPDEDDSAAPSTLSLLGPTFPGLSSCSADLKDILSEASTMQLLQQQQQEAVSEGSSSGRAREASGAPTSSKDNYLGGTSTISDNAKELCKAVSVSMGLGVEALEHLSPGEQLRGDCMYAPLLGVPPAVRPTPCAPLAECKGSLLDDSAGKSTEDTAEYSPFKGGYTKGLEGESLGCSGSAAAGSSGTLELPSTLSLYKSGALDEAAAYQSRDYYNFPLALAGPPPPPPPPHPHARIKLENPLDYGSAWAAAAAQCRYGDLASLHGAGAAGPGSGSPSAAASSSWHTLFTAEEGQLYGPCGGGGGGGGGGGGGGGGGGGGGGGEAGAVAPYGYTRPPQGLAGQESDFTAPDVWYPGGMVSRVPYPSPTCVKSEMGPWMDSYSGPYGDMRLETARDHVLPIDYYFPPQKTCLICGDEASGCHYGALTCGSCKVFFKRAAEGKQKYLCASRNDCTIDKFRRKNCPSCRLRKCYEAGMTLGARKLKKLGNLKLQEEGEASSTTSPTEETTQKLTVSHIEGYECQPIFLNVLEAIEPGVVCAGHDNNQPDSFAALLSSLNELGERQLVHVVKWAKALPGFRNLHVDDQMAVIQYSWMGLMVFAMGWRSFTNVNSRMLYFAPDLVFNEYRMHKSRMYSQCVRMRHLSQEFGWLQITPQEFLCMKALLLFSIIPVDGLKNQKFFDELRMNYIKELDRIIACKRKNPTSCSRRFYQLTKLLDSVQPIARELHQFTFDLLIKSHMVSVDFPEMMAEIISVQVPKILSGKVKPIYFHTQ
Chain of Estrogen receptor (Homo sapiens) (P03372 whole entry, looked up): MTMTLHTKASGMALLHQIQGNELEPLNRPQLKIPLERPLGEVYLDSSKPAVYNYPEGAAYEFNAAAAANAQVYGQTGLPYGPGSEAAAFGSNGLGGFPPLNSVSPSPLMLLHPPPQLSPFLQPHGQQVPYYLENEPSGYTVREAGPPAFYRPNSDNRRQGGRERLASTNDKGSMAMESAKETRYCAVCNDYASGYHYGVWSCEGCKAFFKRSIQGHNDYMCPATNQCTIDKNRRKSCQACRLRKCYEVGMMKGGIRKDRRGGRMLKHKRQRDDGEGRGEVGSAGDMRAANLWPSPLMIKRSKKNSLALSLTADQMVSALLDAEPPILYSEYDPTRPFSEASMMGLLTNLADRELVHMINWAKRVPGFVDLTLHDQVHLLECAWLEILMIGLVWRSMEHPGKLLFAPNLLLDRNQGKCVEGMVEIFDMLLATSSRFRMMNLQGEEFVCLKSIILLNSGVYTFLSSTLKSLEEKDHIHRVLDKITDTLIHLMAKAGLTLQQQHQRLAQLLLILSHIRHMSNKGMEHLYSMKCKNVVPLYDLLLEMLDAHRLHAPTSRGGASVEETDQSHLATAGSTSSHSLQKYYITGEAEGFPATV

Take `CCCCCCCCCCCCCCCC[n+]1ccccc1`: the Potency in [1] was 32 µM (active) and 24.3 µM (active) and 26.9 µM (active); in assay [4], 60.3 µM (active) [middle of 4 runs]; in assay [5] it was 50.8 µM (active) and 61.1 µM (active) and 60.3 µM (active); in [7], 508 nM (active) and 30.6 nM (active) and 21.4 nM (active); in assay [8], 25.5 µM (active) [middle of 4 runs]; in [9], 29.8 µM (active) [middle of 4 runs]. The Potency result in assay [2], in assay [3], in assay [6] and in assay [10] was “inactive” in each case.

In the case of `CCOCn1c(-c2ccc(Cl)cc2)c(C#N)c(Br)c1C(F)(F)F`, the Potency in assay [11] was 1.93 µM (active); in assay [8] it was 6.86 µM (active); in assay [12], 27.3 µM (active); in assay [9] it was 34.4 µM (active). Also, the Potency entry in assay [2], in [3], in assay [4], in assay [6] and in assay [10] was “inactive” in each case. Besides, in [13], the compound was called inactive.

In the case of `NNC(=O)c1ccccc1`, the Potency result in assay [11], in assay [3], in assay [4], in assay [6], in assay [14] and in assay [15] was “inactive” in each case. For the same compound, the Potency entry in [8], in [12], in assay [9], in assay [10] and in assay [16] was “inactive” throughout. In addition, the Potency in assay [5] is 39.6 µM (active); in [7], 31.5 µM (active). Also, the call in [13] was inactive.

On to `CCOP(=S)(OCC)SCS(=O)(=O)CC`, for which the Potency entry in assay [17], in assay [11], in assay [2], in assay [3], in assay [4] and in assay [5] was “inactive” in each case. The Potency entry in [6], in assay [7], in assay [14], in assay [15], in [8] and in assay [12] was “inactive” in each case. Moreover, the Potency entry in assay [18], in [9], in [10] and in assay [16] was “inactive” in each case. Further, in assay [13], the call was inactive.

On to `COc1cccc(C(=O)CCN[C@@H](C)[C@H](O)c2ccccc2)c1`, for which the Potency in assay [17] is 29.8 µM (active); in assay [7], 23.7 µM (active). The Potency result in [2], in assay [6], in assay [14], in assay [15], in assay [12] and in [18] was “inactive” each time. Also, the Potency entry in assay [9] and in assay [16] was “inactive” each time. Besides, in assay [13], the call was inactive.

Turning to `O=[N+]([O-])c1ccc2ccc3cccc4ccc1c2c34`, the Potency in assay [17] is 0.863 µM (active); in [8], 48.5 µM (active); in assay [12] it was 30.6 µM (active). The Potency result in assay [3], in [4], in [5], in assay [6], in assay [18] and in assay [9] was “inactive” throughout. In [10], the Potency entry was “inactive”.

Take `O=[N+]([O-])O.O=[N+]([O-])O.[Cd]`: the Potency result in assay [2], in assay [3], in [6], in [8] and in assay [16] was “inactive” each time. Besides, the Potency is 8.63 µM (active) in [4], 15.4 µM (active) in [5], 1.72 µM (active) in assay [7] and 54.5 µM (active) in assay [9]. Further, in assay [13], the compound was called inactive.

Consider `CCCN(CCC)c1c([N+](=O)[O-])cc(S(N)(=O)=O)cc1[N+](=O)[O-]`, for which the Potency result in [19], in assay [2] and in assay [6] was “inactive” each time. For the same compound, the Potency in [4] is 54.5 µM (active); in assay [5], 24.3 µM (active); in [7] it was 4.86 µM (active); in assay [8] it was 51.8 µM (active); in assay [12], 23.1 µM (active); in [9] it was 54.9 µM (active). The Potency in assay [10] is 65.2 µM (active). Moreover, in assay [13], the outcome was inactive.

Regarding `CC(=O)OC1(c2ccccc2)CCN(CCc2ccccc2)CC1`, the Potency entry in [2], in assay [3], in [5], in assay [6], in assay [14] and in assay [15] was “inactive” in each case. The Potency result in [9] is “inactive”. Further, the Potency in assay [8] is 70.3 µM (active). The result in assay [13] was inactive.

Regarding `S=C(SSC(=S)N1CCCCC1)N1CCCCC1`, in [19], the PLD induction is -4.77% [at 0.0123 µM]. The Potency entry in [2], in assay [3], in [6], in assay [8] and in [16] was “inactive” each time. In addition, the results for the Potency in assay [4], in assay [5] and in assay [12] were 2.66 µM (active), 5.96 µM (active) and 0.188 µM (active), respectively. Further, the result in assay [13] was inactive.

`CC(C)(C)C(O)/C(=C\c1ccc(Cl)cc1Cl)n1cncn1` (stereo unspecified): the Potency in assay [11] was 74 µM (active); in [5], 65.9 µM (active); in assay [7] it was 7.4 µM (active); in [12] it was 74 µM (active). Also, the Potency result in [2], in assay [3], in [6], in [14] and in assay [10] was “inactive” in each case.
